Inconclusive results are not listed. Calls of active or inactive are those of the source. Rule for the calls: active = hit-call score of the fitted dose curve at least 0.9, where 1 is the maximum; inconclusive = response in the unintended direction; inactive = score below 0.9.
Each compound was assayed on glucuronosyltransferase (UGT1A1), UGT1A1 (gene 54658) (assay: CLD_UGT1A1_48hr: CellzDirect (CLD) Gene Expression Assay for glucuronosyltransferase (UGT1A1) at 48 hours (AID 2283709);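 note: actives increase expression relative to DMSO so potency refers to induction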).
Procedure: CLD_48hr is a cell-based, multiplexed-readout assay that uses hepatocyte, a human liver primary cell, with measurements taken at 48 hours after chemical dosing in a 96-well plate.CLD_UGT1A1_48hr is one of 16 assay component(s) measured or calculated from the CLD_48hr assay. It is designed to make measurements of mRNA induction, a form of inducible reporter, as detected with chemiluminescence signals by Quantitative Nuclease Protection Assay (qNPA) technology.Data from the assay component CLD_UGT1A1_48hr was analyzed at the endpoint, CLD_UGT1A1_48hr, in the positive analysis fitting direction relative to DMSO as the negative control and baseline of activity. Using a type of inducible reporter, gain-of-signal activity can be used to understand changes in the reporter gene as they relate to the gene UGT1A1. Furthermore, this assay endpoint can be referred to as a primary readout. To generalize the intended target to other relatable targets, this assay endpoint is annotated to the transferase intended target family, where subfamily is glucuronosyltransferase.
Human hepatocyte cultures were treated daily for two consecutive days with fresh dosing solutions containing appropriate concentrations of the 320 ToxCast chemicals (chemical identities were blinded to CellzDirect and other ToxCast collaborators), vehicle control (0.2% DMSO), and positive control inducers as summarized in Table 1. Due to the large number of treatment groups and chemicals examined, the ToxCast chemicals were divided into two groups (spanning two independent cultures of hepatocytes from separate donor preparations (Hu778: ToxCast plates 1 and 2; Hu776: ToxCast plates 3 and 4). Each preparation of human hepatocyte cultures was treated with respective vehicle control, medium only control, set of six positive controls/reference chemicals for the five hepatic receptor pathways, and a subset of eight of the ToxCast chemicals (indoxacarb, pyrithiobac-sodium, norflurazon, cyhalofop-butyl, methomyl, thiram, acetochlor, and propiconazole). These replicate data, coupled with internal replicates designed within the blinded ToxCast chemical library, provided additional data to evaluate interindividual differences between hepatocyte preparations and their potential impact on chemical profiles.Cell morphology and integrity were evaluated using phase-contrast microscopy as an indicator of hepatocyte cell health (Tyson & Green, 1987). Cultures for each treatment group (i.e., media, vehicle [0.2% DMSO], positive control inducers [multiple concentrations], and the ToxCast chemicals [multiple concentrations]) were observed and cell morphology was assessed relative to vehicle control cultures at each harvest time point (0, 6, 24, or 48 h). […] Images were evaluated at the conclusion of the study to assess changes in cell integrity and account for the effects of chemical exposure on uncharacteristic changes in concentration-dependent gene expression profiles. The results from these determinations of apparent cytotoxicity were annotated (yes/no) alongside the corresponding qNPA data for reference.At the conclusion of each treatment period, hepatocyte cultures (96-well) were washed with 1 volume of HBSS, lysed by addition of 25 ul ArrayPlate lysis buffer (HTG, Tucson, AZ), and 70 ul/well of Denaturation Oil, denatured by incubation at 95C for 10 min, and frozen at approximately -70C until analysis by nuclease protection assay (qNPA) (Roberts et al., 2007). For qNPA analysis, cell lysates were thawed at 50C for approximately 30 min, qNPA probes were added, and samples were incubated at 95C for 10 min to begin the detection process by denaturing the target RNA, dissociating the duplexes and secondary structure hybridization. At the conclusion of the hybridization period, S1 nuclease reagent was added to each sample to digest all nonprotected nucleotides at 50C for 60-90 min. […]
`N#CN=C1SCCN1Cc1ccc(Cl)nc1` was tested, and the outcome was “inactive”.
With `COc1cc(Cl)c(OC)cc1Cl` the outcome was “inactive”.
`Cc1cc(C)nc(Nc2ccccc2)n1` was tested, and the outcome was “inactive”.
With `N#Cc1c[nH]cc1-c1cccc2c1OC(F)(F)O2` the outcome was “inactive”.
`COCC(C)N(C(=O)CCl)c1c(C)csc1C` (stereo not given) was tested, and the outcome was “inactive”.
`CC1(C)C(C(=O)OC(C#N)c2cccc(Oc3ccccc3)c2)C1(C)C` (stereo not given) was tested, and the AC50 was 5.67 µM (active).
For `CC(C)C1(C)N=C(c2ncccc2C(=O)O)NC1=O` (stereo not given), the outcome was “inactive”.
With `CCCCC(C#N)(Cn1cncn1)c1ccc(Cl)cc1` (stereo not given) the outcome was “inactive”.
With `COc1cc(OC)nc(NC(=O)NS(=O)(=O)c2ncccc2OCC(F)(F)F)n1` the outcome was “inactive”.
With `CC(C)NC(=O)N1CC(=O)N(c2cc(Cl)cc(Cl)c2)C1=O` the outcome was “inactive”.
For `CCCCOCN(C(=O)CCl)c1c(CC)cccc1CC`, the outcome was “inactive”.
With `C=CCOC(=O)C(C)(C)OC(=O)c1cc(-n2c(=O)cc(C(F)(F)F)n(C)c2=O)ccc1Cl` the outcome was “inactive”.
For `Cc1nc(N(C)C)nc(OC(=O)N(C)C)c1C`, the outcome was “inactive”.
In the case of `CC(C)Oc1cccc(NC(=O)c2ccccc2C(F)(F)F)c1`, the outcome is reported as “inactive”.
`CC(C)Nc1nc(Cl)nc(NC(C)C)n1` was tested, and the AC50 was 5.88 µM (active).
In the case of `CNC(=O)N(C)c1nnc(C(C)(C)C)s1`, the outcome is reported as “inactive”.
`CCCCC(O)(Cn1cncn1)c1ccc(Cl)cc1Cl` (stereo not given) was tested, and the outcome was “inactive”.
With `CCN(CC)C(=O)C(C)Oc1cccc2ccccc12` (stereo not given) the AC50 was 3.1 µM (active).
`CCCC(=NOCC)C1=C(O)CC(CC(C)SCC)CC1=O` (stereo not given) was tested, and the outcome was “inactive”.
With `Cc1c(COC(=O)[C@@H]2[C@H](/C=C(\Cl)C(F)(F)F)C2(C)C)cccc1-c1ccccc1` the outcome was “inactive”.
`CO/N=C(/C1=NOCCO1)c1ccccc1Oc1ncnc(Oc2ccccc2Cl)c1F` was tested, and the outcome was “inactive”.
`CC(C)=CC1C(C(=O)OCc2coc(Cc3ccccc3)c2)C1(C)C` (stereo not given) was tested, and the outcome was “inactive”.
For `CNC(=O)Oc1cccc2ccccc12`, the outcome was “inactive”.
`COC(=O)N(C(=O)N1CO[C@@]2(C(=O)OC)Cc3cc(Cl)ccc3C2=N1)c1ccc(OC(F)(F)F)cc1` was tested, and the outcome was “inactive”.
`CCN(CC)c1nc(C)cc(OP(=S)(OC)OC)n1` was tested, and the outcome was “inactive”.
In the case of `COCC(=O)N(c1c(C)cccc1C)C(C)C(=O)OC` (stereo not given), the outcome is reported as “inactive”.
`CCNC(=O)NC(=O)C(C#N)=NOC` was tested, and the outcome was “inactive”.
With `COP(=S)(OC)SCn1nnc2ccccc2c1=O` the AC50 was 6.38 µM (active).
`CCOc1nc(F)cc2nc(S(=O)(=O)Nc3c(Cl)cccc3Cl)nn12` was tested, and the outcome was “inactive”.
With `CC(C)N1C(=O)c2ccccc2NS1(=O)=O` the outcome was “inactive”.
For `Nc1c(Cl)c(F)nc(OCC(=O)O)c1Cl`, the outcome was “inactive”.
For `COc1ccc(-c2ccccc2)cc1NNC(=O)OC(C)C`, the outcome was “inactive”.
For `CCSC(=O)N1CCCCCC1`, the outcome was “inactive”.
In the case of `CCOP(=S)(OCC)Oc1nc(Cl)n(C(C)C)n1`, the AC50 is reported as 1.9 µM (active).
With `O=c1n(Cl)c(=O)n(Cl)c(=O)n1Cl` the outcome was “inactive”.
For `CC(C)(C)C(=O)C(Oc1ccc(Cl)cc1)n1cncn1` (stereo not given), the outcome was “inactive”.
For `Clc1nc(Cl)nc(Nc2ccccc2Cl)n1`, the outcome was “inactive”.
For `CC1(C)CCC(=Cc2ccc(Cl)cc2)C1(O)Cn1cncn1` (stereo not given), the outcome was “inactive”.
With `O=P(O)(O)CCCl` the outcome was “inactive”.
`Clc1cccc(C(Cl)(Cl)Cl)n1` was tested, and the outcome was “inactive”.
